Measurements: ChEMBL document CHEMBL1157539, “Thousands of chemical starting points for antimalarial lead identification” (Nature, 2010)

How the values were obtained:
Format in all cases: functional
[1] = test system: Plasmodium falciparum; assay: GSK_TCMDC: Inhibition of Plasmodium falciparum 3D7 in whole red blood cells, using parasite LDH activity as an index of growth. Test compounds present at 2uM
[2] = test system: Plasmodium falciparum; assay: GSK_TCMDC: Inhibition of Plasmodium falciparum Dd2 in whole red blood cells, using parasite LDH activity as an index of growth. Test compounds present at 2uM
[3] = test system: HepG2; assay: GSK_TCMDC: Percent inhibition of human HepG2 cell line. Test compounds present at 10uM.

SMILES | Inhibition [1] [%] | Inhibition [2] [%] | Inhibition [3] [%]
COC(=O)c1cccc(CNCc2ccc(-c3cccc(-c4nc5cc(C(F)(F)F)ccc5[nH]4)c3)cc2)c1.O=C(O)C(F)(F)F | 100 | 97 | 5
CNC(=O)c1cnc(Nc2ccc(OCC(O)CN(C)C)cc2)nc1Nc1cccc(OC(C)C)c1.O=C(O)C(F)(F)F (stereo not drawn) | 100 | 100 | 21
CCC1(CC)C(=O)N=C(N2CCCCC2)N(C)C1=O | 89 | 66 | 0
Cc1nc2ccccn2c1C1(O)C(=O)Nc2c(Cl)cc(Cl)cc21 (stereo not drawn) | 95 | 62 | 0
Cc1ccc(-c2cc(C(=O)Nc3ccc(S(=O)(=O)N4CCCCC4)cc3)[nH]n2)c(O)c1 | 97 | 92 | 6
Cc1ccc(-c2nn3c(O)c4c(nc3c2C)CCCC4)cc1 | 97 | 87 | 16
CC(Cc1ccc(OCCN2CCN(c3ccc(Cl)cc3)CC2)cc1)NCC(O)c1cccc(C(F)(F)F)c1.Cl (stereo not drawn) | 99 | 96 | 97
COc1ccc(Cn2c(Nc3cccc(C(F)(F)F)c3)nc3cc(C(=O)NC4CC4)cnc32)cc1Cl | 94 | 96 | 0
Cc1cc(CNC(=O)[C@H](CC2CCCCC2)Nc2ccc(C#N)c3ccccc23)c(C(F)(F)F)o1.O=C(O)C(F)(F)F | 87 | 55 | 13
O=C(/C=C/c1ccc(Cl)c(Cl)c1)NC1CCC(CN2CCC(c3nc4ccccc4n3CCCO)CC2)CC1 (stereo not drawn) | 99 | 28 | 28
COc1ccc2nccc(N(C)CC3(O)CCN(CC(O)c4ccc5c(c4)NC(=O)CS5)CC3)c2n1.Cl (stereo not drawn) | 100 | 0 | 1
COc1cc(Cc2cnc(N)nc2N)cc(OC)c1OCCNC(=O)[C@@H](N)CCC(=O)O.Cl | 96 | 0 | 0
Cc1cc(N[C@@H](Cc2ccccc2)C(=O)NCc2cccs2)nc(NCCOc2ccccc2)n1.O=C(O)C(F)(F)F | 93 | 31 | 2
O=C(NC1CCCCCC1)C1CCCN(C(=O)c2ccc(O)c(-c3ccc(Cl)c(Cl)c3)c2)C1 (stereo not drawn) | 98 | 21 | 5
COc1ccc2nc(C)cc(N/N=C/c3cccc([N+](=O)[O-])c3)c2c1 | 100 | 97 | 6
Oc1ccc2[nH]c(-c3cccc(F)c3)nc2c1CN1CCCC1 | 100 | 47 | 0
Cl.N=C(N)Nc1ccc(OCCCCCOc2ccc(NC(=N)N)c(Cl)c2)cc1Cl | 92 | 92 | 18
COc1ccc(CNC2Cc3ccccc3C2)cc1-c1ccc(S(=O)(=O)NCc2cccnc2)s1.O=C(O)C(F)(F)F | 91 | 18 | 49

SMILES | Inhibition [1] [%] | Inhibition [2] [%] | Inhibition [3] [%]
Cc1cc(N2CCN(CC3CCCCC3)CC2)nc(Nc2ccc(Br)cc2)n1 | 91 | 16 | 0
COc1ccc(-c2cccc(NC(=O)c3ccc(Cl)cc3)c2)cc1CN1CCC(O)CC1.O=C(O)C(F)(F)F | 100 | 43 | 51
CO/C(=C\C=C\c1cc2cc(Cl)c(Cl)cc2[nH]1)C(=O)NCCCN1CCN(c2cccc(OCC(=O)Nc3ccccc3)c2)CC1 | 100 | 81 | 49
COc1ccc(O)cc1/C=N/Nc1ccnc2cc(Cl)ccc12 | 100 | 92 | 0
Cc1ccc(C)c(Cn2c(N3CCC(C(=O)NCc4cccs4)CC3)nc3ccccc32)c1 | 89 | 73 | 0
Cc1c(C(=O)N(C)C)sc2c1c(=O)n(Cc1ccccc1)c(=O)n2CC(=O)Nc1ccccc1F | 97 | 98 | 13
O=C(c1ccc(Cl)cc1Cl)N1CCCC(C(F)(F)F)C1 (stereo not drawn) | 95 | 47 | 6
CS(=O)(=O)c1ccc(CNCc2ccc(-c3ccc(-c4nc5cc(C(F)(F)F)ccc5[nH]4)cc3)cc2)cc1.O=C(O)C(F)(F)F | 100 | 82 | 26
O=C(Nc1cccc(CN2CCCN(Cc3ncc[nH]3)CC2)c1)c1ccc2ccccc2c1.O=C(O)C(F)(F)F | 100 | 2 | 13
CN1CCC(C(=O)Nc2ccc(-c3ccc(-c4nc5cc(C(F)(F)F)ccc5[nH]4)s3)cc2)CC1 | 100 | 95 | 53
N#Cc1ccc(/C=C/C(=O)NCCCCCN2CCCN(C(=O)Nc3ccc(Cl)c(C(F)(F)F)c3)CC2)cc1 | 98 | 13 | 28
CC(=O)Nc1cccc(C(=O)Nc2cccc(-c3cccc(-c4nc5cc(F)ccc5[nH]4)c3)c2)c1 | 100 | 44 | 51
CCN1CCC(N(Cc2ccc(-c3ccc(C(F)(F)F)cc3)cc2)C(=O)Cn2nc(C)c(=O)cc2SCc2ccc(F)cc2)CC1.O=C(O)C(O)C(O)C(=O)O | 94 | 94 | 77
N=c1c(C(=O)NCc2ccccc2)cc2c(=O)n3ccccc3nc2n1CCc1ccccc1 | 99 | 25 | 5
Cc1cc2ncn(-c3ccnc(N4CCN(CCCN5CCCC5)CC4)n3)c2cc1C.O=C(O)C(F)(F)F | 100 | 49 | 24
COc1ccc(N2CCN(CCCNC(=O)c3ccc(NC(=O)c4cc(Cl)cc(Cl)c4)cc3)CC2)c(OC)c1 | 100 | 79 | 21
O=C(NC1CCN(Cc2ccccc2)CC1)c1ccc(-c2nc3cc(Cl)c(Cl)cc3[nH]2)s1 | 100 | 99 | 17
CC(C)c1sc(N2CCN(C)CC2)nc1C(=O)Nc1cccc2c1CCCC2.O=C(O)C(F)(F)F | 98 | 50 | 3
